# The supplement of paper PMC12024424
# Structures can show the parent of a compound that is named as a salt.
# Tested on: Staphylococcus aureus Sa2 (MRSA, cystic fibrosis isolate)
# Experiment: growth reduction vs untreated control (OD550); higher = stronger antibacterial activity
# Conditions: 0.1 mM; 24 h
# Experimental: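 Single-dose screen of the MedChem Express Drug Repurposing Library (0.1 mM, 1% DMSO) against planktonic MRSA S. aureus Sa2 (CF isolate) in TSB in 96-well plates, 37 °C aerobic, 24 h. Assays were run in triplicate and repeated twice.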
row,SMILES,growth reduction [%]
1,O=C(O)Cc1cc(I)c(Oc2ccc(O)c(I)c2)c(I)c1 [Tiratricol],100
2,CC(=O)OCC(=O)[C@@]1(O)CC[C@H]2[C@@H]3CCC4=CC(=O)C=C[C@]4(C)[C@H]3C(=O)C[C@@]21C [Prednisone acetate],97.7
3,Clc1ccc(C(c2ccccc2Cl)C(Cl)Cl)cc1 (stereo not given) [Mitotane],100
4,CNCCC(Oc1ccc(C(F)(F)F)cc1)c1ccccc1 (stereo not given) [Fluoxetine (hydrochloride)],100
5,Nc1ccn([C@@H]2O[C@H](CO)[C@@H](O)C2(F)F)c(=O)n1 [Gemcitabine],100
6,CC1=C(/C=C/C(C)=C/C=C/C(C)=C/C(=O)Nc2ccc(O)cc2)C(C)(C)CCC1 [Fenretinide],100
7,Cc1ccc(-n2[nH]c(C)c(N=Nc3cccc(-c4cccc(C(=O)O)c4)c3O)c2=O)cc1C [Eltrombopag],96.5
8,CSc1ccc(OCc2ncc([N+](=O)[O-])n2C)cc1 [Fexinidazole],98.5
9,Cn1ncc(Cl)c1-c1cc(C(=O)N[C@H](CN)Cc2cccc(F)c2)sc1Cl [Afuresertib],100
10,Clc1ccc(COC(Cn2ccnc2)c2ccc(Cl)cc2Cl)cc1 (stereo not given) [Econazole (nitrate)],100
11,CCOC(=O)N1CCC(=C2c3ccc(Cl)cc3CCc3cccnc32)CC1 [Loratadine],100
12,Clc1ccc(CO/N=C(\Cn2ccnc2)c2ccc(Cl)cc2Cl)c(Cl)c1 [Oxiconazole nitrate],100
13,Fc1ccc2c(CCNCc3cccc(OCC(F)(F)C(F)F)c3)c[nH]c2c1 [Idalopirdine Hydrochloride],100
14,CC(=C(CCOC(=O)C(C)C)SSC(CCOC(=O)C(C)C)=C(C)N(C=O)Cc1cnc(C)nc1N)N(C=O)Cc1cnc(C)nc1N (stereo in doubt) [Sulbutiamine],97
15,Cc1cc(OCCCS(C)(=O)=O)cc(C)c1-c1cccc(COc2ccc3c(c2)OC[C@H]3CC(=O)O)c1 [Fasiglifam],100
16,C=CC(=O)Nc1cc(Nc2nccc(-c3cn(C)c4ccccc34)n2)c(OC)cc1N(C)CCN(C)C [Osimertinib mesylate],100
17,N=C(N)c1ccc(OCCCCCOc2ccc(C(=N)N)cc2)cc1 [Pentamidine (isethionate)],100
18,Cc1cc(C2CCCCC2)n(O)c(=O)c1 [Ciclopirox (olamine)],99.3
19,OCCN1CCN(CC/C=C2/c3ccccc3Sc3ccc(C(F)(F)F)cc32)CC1 [Flupentixol dihydrochloride],100
20,O=C(Nc1ncc(SCCN2CCCC2)s1)[C@]1(c2ccc(S(=O)(=O)C3CC3)cc2)C[C@H]1C1CCCCC1 [Globalagliatin],100
21,CC[C@H](C)C(=O)O[C@H]1C[C@@H](C)C=C2C=C[C@H](C)[C@H](CC[C@@H]3C[C@@H](O)CC(=O)O3)[C@H]21 [Lovastatin],100
22,CC/C(=C(\c1ccccc1)c1ccc(OCCN(C)C)cc1)c1ccccc1 [Tamoxifen],100
23,COc1cc(/C=C/c2ccc(O)cc2)cc(OC)c1 [Pterostilbene],99.9
24,CC(C)COc1ccc(CNC(=O)N(Cc2ccc(F)cc2)C2CCN(C)CC2)cc1 [Pimavanserin tartrate],100
25,O=c1oc2ccccc2c(O)c1Cc1c(O)c2ccccc2oc1=O [Dicoumarol],100
